Here are results for 38 molecules from PubChem BioAssay (NCI).

The panel holds about 83,000 compounds, 20% with a hit somewhere; the sample as a whole holds those more often.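 Note: values are percent growth. 100 is the growth of untreated cells, values between 100 and 0 indicate rising inhibition; between -100 and 0 indicates cell death.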 A number with no mark means an inactive call. Calls of active or inactive are those of the source. The calls were made as follows: active = growth percent below 10; inactive = the rest.

For the first test, the system named is SNB-19 CNS. The test can be described thus: NCI-60 one-dose screen, 48 h (100 = growth as untreated, 0 = no growth, -100 = all killed). The note with it: 10 µM unless noted.
For the molecule `Nc1c(C(=O)Nc2cccc3ccccc23)sc2nc3c(cc12)CCCC3`, the growth is 39.2%. For `COc1ccc(OCC(CO)N2CCN(c3ccccc3)CC2)cc1` (centres undefined), the growth was 96.6%. Still for that read-out and setting: then `Clc1ccc2[nH]cc(-c3nc(-c4c[nH]c5ncccc45)cs3)c2c1`, with 65.1%; and `C=C(C)[C@@H]1CC[C@]2(CN)CC[C@]3(C)[C@H](CC[C@@H]4[C@@]5(C)CCC(=O)NC(C)(C)[C@@H]5CC[C@]43C)[C@@H]12`, with 78.4%; and `C/C(=N\Nc1ccc2ccccc2n1)c1ccccn1`, with 23.8%. As for `C[N+](C)(CCCCCC[N+](C)(C)C1c2ccccc2-c2ccccc21)C1c2ccccc2-c2ccccc21`, the growth was 105%.

The subject of the next test is PC-3 prostate. The description is as above. The note with it: 10 µM unless noted.
With `C[C@H]1[C@@H]2[C@H]3CC[C@@H]4[C@@]5(C)Cc6c([nH]c7ccccc67)C(C)(C)[C@@H]5CC[C@@]4(C)[C@]3(C)CC[C@]23CO[C@]1(C)[C@@H](C(=O)/C=C/c1ccccn1)C3`, the growth is 60.3%. The same measure, in the same setting: in the case of `CCCC1CCCCN1C(=O)OCC(C)C` (centres undefined) it was 96.5%; in that of `N#CC1C(=N)Cc2ccccc2-c2ccccc21` (centres undefined), 62.1%; in that of `Cc1cc(C)nc(NC(N)=NCCc2ccccc2)n1`, 37.7%.

As for `N=c1c(S(=O)(=O)c2ccccc2)cc2c(=O)n3ccccc3nc2n1C1CCCC1`, the growth is 85%. Still for that read-out and setting: in the case of `CCOc1ccc(NC(=O)c2ccccc2-c2ccccc2C(=O)O)cc1` it was 101%. On the same count and under the same terms, then `CCCCC[C@H]1C/C=C2/C(=O)C=C[C@@H]2C/C=C\CCCC(=O)O[C@@H](CCCCC)C/C=C2/C(=O)C=C[C@@H]2C/C=C\CCCC(=O)O1`, with -71% (active); and `CC(C)=CCC/C(C)=C/CC/C(C)=C/CC/C(C)=C/CSC[C@H](NC(=O)CCCCCN1CCN(C)CC1)C(=O)NC1CCCCC1`, with 64.4%; and `O=C(/C=C/c1ccc2ccccc2c1)Nc1ncc(Cc2ccccc2)s1`, with 71.2%.

With `C=C(C)[C@@H]1CC[C@]2(C(=O)O)CC[C@]3(C)[C@H](CC[C@@H]4[C@@]5(C)C/C(=C/c6ccc(OC)cc6)C(=O)C(C)(C)[C@@H]5CC[C@]43C)[C@@H]12`, the growth is 15.5%. Consider `COc1ccc2c(c1)c(-c1nc(-c3cn(C)c4ncccc34)cs1)cn2CCCN1CCCCC1`, for which the growth was 51.1%. Consider `C#CCC(C)(O)/C=C/C1=C(C)CCCC1(C)C` (centres undefined), for which the growth was 77.6%.

`C=C(C)[C@@H]1CC[C@]2(C=NCCCNCCCCNCCCN)CC[C@]3(C)[C@H](CC[C@@H]4[C@@]5(C)CCCNC(C)(C)[C@@H]5CC[C@]43C)[C@@H]12`: the growth is 85.9%. For the molecule `Nc1ccc(Br)cn1`, the growth is 98.9%. Still for that read-out and setting: then `COc1cccc(-c2nn(-c3ccccc3)cc2-c2ccnc(NCCNS(=O)(=O)c3ccc(Cl)cc3)c2)c1`, with 10.6%.

Turning to `COc1ccc(C2CC(=O)c3c(nc4ccc(Cl)cc4c3N)C2)cc1` (centres undefined), the growth is 101%.

For `COc1cc2c(cc1-c1c(C)noc1C)ncc1nc(C3CCC(F)(F)CC3)n([C@@H](C)COC(F)F)c12`, the growth was 36.7%. On to `CC1(n2nnnc2N2CCCN(c3ncccc3N)CC2)CCC1`, for which the growth was 75.3%. For `O=C(O[C@@H]1Cc2c(O)cc(O)cc2O[C@@H]1c1cc(O)c(O)c(O)c1)c1cc(O)c2c(c1)OCO2`, the growth is 83.6%. Take `COc1cc(-c2nc(-c3ccccc3)c(-c3ccccc3)[nH]2)cc(OC)c1O`: the growth was -58.6% (active).

Take `C=C(C)[C@@H]1CC[C@]2(C(=O)O)CC[C@]3(C)[C@H](CC[C@@H]4[C@@]5(C)C/C(=C/c6cccc(I)c6)C(=O)C(C)(C)[C@@H]5CC[C@]43C)[C@@H]12`: the growth is 15.5%. The same measure, in the same setting: then `NC1=NN=C2N(N)C(=O)c3cnn(-c4ccccc4)c3N2c2nc(-c3ccccc3)cc(-c3ccccc3)c21`, with 90.5%; and `CCSc1ncnc2c1ncn2C1OC(CO)C(O)C1O` (centres undefined), with 16.8%; and `COc1ccc(-c2nc3ccccn3c2-c2nc3ccc(Cl)cc3[nH]2)cc1`, with 57.5%. On the same count and under the same terms, in the case of `CC(=O)OC[C@]12CC[C@@H](/C(C)=N/O)[C@@H]1[C@H]1CC[C@@H]3[C@@]4(C)CCCNC(C)(C)[C@@H]4CC[C@@]3(C)[C@]1(C)CC2` it was 42.5%.

As to `OCC12CCCC(CO)(COC1)C2O` (centres undefined), the growth is 99.7%. Regarding `Cc1ccc(N(CC(=O)Nc2ccc(S(=O)(=O)N3CCC(N4CCCC4)CC3)cc2)S(=O)(=O)c2ccc(Cl)cc2)cc1`, the growth was 12%. On the same count and under the same terms, in the case of `CC[C@]12C=CCN3CC[C@@]4(c5cc([C@H]6CCC(=O)N6)c(OC)cc5N(C)[C@H]4[C@@](O)(C(=O)OC)[C@@H]1OC(C)=O)[C@@H]32` it was 95.5% [2.5 µM]; in that of `Brc1ccc(Cn2nnnc2-c2ccn(-c3ccccc3)n2)cc1`, 60.8%.

On to `COC(=O)c1cc(=O)nc(N/N=C/c2ccc(C)cc2)s1`, for which the growth is 91.2%. On the same count and under the same terms, then `Cc1ccc2oc(=O)cc(-c3sc(N4CCCCC4)nc3-c3ccccc3)c2c1`, with 88.1%; and `CC1(C)CC[C@]2(C(=O)Nc3ccccn3)CC[C@]3(C)C(=CC[C@@H]4[C@@]5(C)C/C(=C/c6ccncc6)C(=O)C(C)(C)[C@@H]5CC[C@]43C)[C@@H]2C1`, with 28%; and `Nc1c(C(=O)Nc2cccc3ccccc23)sc2nc3c(cc12)CCCC3`, with 39.9%. For `COc1ccc(OCC(CO)N2CCN(c3ccccc3)CC2)cc1` (centres undefined), the growth was 84.6%. Still for that read-out and setting: then `Clc1ccc2[nH]cc(-c3nc(-c4c[nH]c5ncccc45)cs3)c2c1`, with 39.2%; and `C=C(C)[C@@H]1CC[C@]2(CN)CC[C@]3(C)[C@H](CC[C@@H]4[C@@]5(C)CCC(=O)NC(C)(C)[C@@H]5CC[C@]43C)[C@@H]12`, with 37.4%; and `C/C(=N\Nc1ccc2ccccc2n1)c1ccccn1`, with 4.97% (active). In the case of `C[N+](C)(CCCCCC[N+](C)(C)C1c2ccccc2-c2ccccc21)C1c2ccccc2-c2ccccc21`, the growth is 98.2%.
